# Compounds with a hit are over-represented: about 9.3% of the library has one in this group of screens.
# ELG1 repair inh: inhibitors of ELG1-dependent DNA repair in HEK293T cells; HEK293T ELG1-luciferase reporter, luminescence, 16 h; DNA damage induced by 5-fluorouridine; Potency, µM (titrated, usually from 46.1 µM), without a hit: at the highest dose activity change, negative = inhibition, hits mostly inhibitors; actives 2.3% (n = 330,000); AID 504467; note: % is set by controls: 0 for no effect and ±100 for the full control effect; nearly all actives have a fitted effect of over 55% in size
#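 Cells (2,000 per well) received 5-fluorouridine plus test compound or DMSO and were incubated 16 hr at 37 °C, 5% CO2. Luciferase activity was read by luminescence 30 min after ONE-Glo addition; signal suppression marked inhibition of damage-induced ELG1 function.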
# Rab9 promoter act: activators of Rab9 promoter; Huh7 Rab9 promoter-luciferase reporter, luminescence, 24 h; Potency, µM (doses to about 9.22 µM), inactives show at the highest dose activation, negative = inhibition, usual class: activators; actives 2.8% (n = 320,000); AID 485297; note: % of control where 0% means no effect; nearly all actives have a fitted effect of over 60% in size
#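 Cells were plated at 1500 per well in reduced-serum medium with 10% FBS and left 2 h. Compound in DMSO was then added for 24 h at 37 °C. Reporter signal was read by luminescence after 10 min with luciferase detection reagent.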
# FLuc counter: firefly luciferase modulation, counter-screen for miR-21 project; P08659; purified FLuc, Km substrates, luminescence inhibition; Potency, µM (highest dose often 57.5 µM), inactives show at the top dose activity change, negative = inhibition, usual class: inhibitors; actives 6.9% (n = 360,000);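 note: plate controls were vehicle for no effect and reference inhibitor for full effect; nearly all actives have a fitted effect of over 55% in size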
# Target sequence (P08659 whole entry, looked up): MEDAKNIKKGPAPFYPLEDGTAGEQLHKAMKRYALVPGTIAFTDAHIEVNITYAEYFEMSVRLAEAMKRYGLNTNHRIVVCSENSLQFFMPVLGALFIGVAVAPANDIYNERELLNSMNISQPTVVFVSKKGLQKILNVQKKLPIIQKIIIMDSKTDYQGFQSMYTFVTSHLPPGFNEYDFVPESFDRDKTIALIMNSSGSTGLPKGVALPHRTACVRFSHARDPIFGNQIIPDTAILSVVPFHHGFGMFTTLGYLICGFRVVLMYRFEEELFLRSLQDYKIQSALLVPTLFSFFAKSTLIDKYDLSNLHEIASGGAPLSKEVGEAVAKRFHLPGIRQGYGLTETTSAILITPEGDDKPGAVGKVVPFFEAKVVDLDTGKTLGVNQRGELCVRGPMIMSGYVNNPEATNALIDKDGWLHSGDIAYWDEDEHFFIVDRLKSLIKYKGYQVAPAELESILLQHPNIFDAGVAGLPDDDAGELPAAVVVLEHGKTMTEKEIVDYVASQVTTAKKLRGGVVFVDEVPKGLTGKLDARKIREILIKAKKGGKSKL
#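 Purified P. pyralis luciferase (10nM final) with 10uM D-luciferin and 10uM ATP (Km levels) in 50mM Tris acetate pH 7.5, 10mM Mg acetate, 0.01% Tween-20, 0.05% BSA; qHTS 6-point titration, ~60 µM downward; luminescence read.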
# SMN2 splice up: SMN2 splice variant enhancement; HEK293 SMN2-luciferase splicing reporter, luminescence, 30-36 h; Potency, µM (titrated, usually from 46.1 µM), inactives show at the top dose activity change, positive = activation, most hits filed as activators; actives 2.8% (n = 210,000); AID 1458; note: % of control where 0% means no effect; nearly all actives have a fitted effect of over 55% in size
#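 HEK293 cells carry an SMN2 […]–luciferase reporter in which exon 7 inclusion puts luciferase in frame. Cells were plated 10-12 h before compound addition, then incubated 30-36 h at 37C. ONE-Glo luminescence was read; sodium butyrate at 4.5 mM final served as control.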
# NPC1 promoter act: activators of NPC1 promoter. Huh7 NPC1 promoter luciferase reporter, 24 h. Potency, µM (doses to about 9.22 µM), inactives show at the top dose activation, hits mostly activators. actives 2.4% (n = 320,000); note: % of control where 0% means no effect; nearly all actives have a fitted effect of over 60% in size
#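 Readout is luciferase luminescence, reflecting NPC1 promoter activation in stably transfected Huh7 cells after 24 h compound exposure at 37 °C in reduced-serum medium with 10% FBS.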
# ELG1 genotoxic: induces genotoxicity in HEK293T cells with luciferase-tagged ELG1; Potency, µM (highest dose often 46 µM), for inactives: at the highest dose activity change, positive = activation, actives largely listed as activators; actives 1.3% (n = 330,000); AID 504466; HEK293T ELG1-luciferase reporter, luminescence, 16 h; note: % of control where 0% means no effect; nearly all actives have a fitted effect of over 60% in size
#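 16 hr compound incubation (37 °C, 5% CO2) of HEK293T cells carrying luciferase-tagged ELG1; luciferase then measured by ONE-Glo luminescence after 30 min at RT.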
# An asterisk follows results filed as active; ? = inconclusive; / = no result shown; [ ] = dose if it differs, or a comment. Calls come from the whole dose curve; as a rule, active = well fitted curve in the direction sought with a large enough effect; inconclusive = small, poorly fitted or top-dose-only effect, or another doubt; inactive = no such curve, though single readings can be large; an effect the other way counts as inactive or inconclusive. Potency is the fitted concentration of half-maximal effect.
SMILES,ELG1 repair inh,Rab9 promoter act,FLuc counter,SMN2 splice up,NPC1 promoter act,ELG1 genotoxic
CC1CCN(c2nc3ccc(C(=O)N4CCN(Cc5ccccc5)CC4)cc3s2)CC1,?,25%,17µM*,-57%,16%,?
Cc1cc(NC(=O)CSCC(=O)Nc2ccccc2Oc2ccccc2)no1,0%,-4%,3%,/,-1%,?
COc1cc(/C=C2/C(=O)NN(c3ccc(F)cc3)C2=O)cc(Cl)c1O,20%,0%,21µM*,/,-1%,0%
CN(C)c1ccc(NC(=O)Nc2cccc(Cl)c2)cc1,?,1.8µM*,1.3µM*,13µM*,2.2µM*,?
NC(=O)CC(NC(=O)c1ccccc1)c1ccc(N2CCN(c3ccccc3)CC2)c([N+](=O)[O-])c1 (configuration not stated),?,-8%,1%,/,-4%,-3%
CC1=NN(CCC#N)C(=O)/C1=C/c1ccc(N(C)C)cc1,10%,3%,19µM*,0%,1%,5%
CCN(CC)c1ccc(C(=O)Nc2ccccc2)cc1[N+](=O)[O-],?,?,12µM*,11µM*,?,0%
CC(=O)c1ccc(-c2ccccc2OC(F)(F)F)o1,?,13%,-3%,/,4%,-1%
O=C(O)CNc1nc(-c2ccccc2)nc2c1oc1ccccc12,3%,-7%,?,/,-5%,0%
CCOC(=O)c1ccc(NC(=O)CCn2nnc3ccccc32)cc1,19%,3%,0%,10%,-1%,6%
c1ccc(CNc2ccc3ccccc3n2)nc1,?,?,4.8µM*,?,2.2µM*,?
O=C(COC(=O)Cc1cccc(C(F)(F)F)c1)NCc1ccco1,12%,-6%,0%,/,1%,-3%
COc1cccc(NC(=O)CN(C)C(=O)C(C)Sc2ccccc2)c1 (configuration not stated),-8%,2%,-1%,/,0%,-2%
Cn1c(=O)c2c(nc(NCCCCO)n2Cc2ccccc2Cl)n(C)c1=O,/,/,-1%,3%,/,/
Nn1c(Cc2cccc3ccccc23)nnc1SCc1c(F)cccc1Cl,10%,2%,-15%,17%,-2%,0%
CCCCn1c(N)c(N(CCC(C)C)C(=O)CSc2nncn2-c2ccccc2)c(=O)[nH]c1=O,0%,-2%,2%,/,0%,-5%
CCOC(=O)c1c(C)oc2cc(Br)c(OC(=O)N3CCOCC3)cc12,23µM*,29%,?,-7%,0%,1%
O=C(Oc1ccc([N+](=O)[O-])cc1)c1cc(-c2ccccc2)nc2ccccc12,0%,3%,-4%,-1%,-3%,-1%
Cc1ccc(NC(=O)N2CCCCCC2)cc1,?,?,15µM*,/,?,?
COc1ccc(-c2ccc(-c3noc(-c4cccc(OC)c4)n3)c(OC)n2)cc1,12%,10%,7.6µM*,-46%,-2%,2%
Cc1cccc(CCNC(=O)c2cc3c(=O)[nH]c4ccc(C)cc4c3s2)c1,/,/,-10%,-8%,/,/
COc1ccc(NS(=O)(=O)c2ccc(-c3cnc(C4CC4)o3)cc2)cc1OC,1.8µM*,-40%,0%,/,-35%,-4%
Cc1cc2cc(CN(CCCN3CCOCC3)C(=O)NC3CCCCC3)c(=O)[nH]c2cc1C,-15%,-9%,-9%,-2%,0%,1%
Cc1ccc2nc(-c3ccccc3)cc(C(=O)N3CCc4ccccc4C3)c2c1,-3%,-1%,?,-11%,0%,-1%
Cc1ccc(-c2cc(-c3ccco3)c3c(N)c(C(=O)NN)oc3n2)cc1,13µM*,-5%,-3%,/,2%,-4%
SMILES,ELG1 repair inh,Rab9 promoter act,FLuc counter,SMN2 splice up,NPC1 promoter act,ELG1 genotoxic
CCN1CCN(c2nc(-c3ccccc3)nc3ccccc23)CC1,-19%,-2%,-1%,-11%,-3%,-3%
O=c1c(N2CCc3ccccc3C2)csc2ccc(F)cc12,/,/,6µM*,/,/,/
COc1ccc(CCNC(=O)CCS(=O)(=O)c2ccc(Br)cc2)cc1OC,17%,-5%,-3%,-7%,-5%,0%
CC1=NN(c2nc3ccccc3[nH]2)C(=O)/C1=C/N(C)C,22%,1.4µM*,2.1µM*,/,1.8µM*,-10%
CC(C)N1CC(C(=O)Nc2ccccc2)CC1=O (configuration not stated),0%,-3%,-2%,-24%,-2%,2%
COc1ccc(NC(=O)CSc2nc(N)c3cc4c(nc3n2)CCCC4)c(OC)c1,?,2%,12µM*,9%,15%,4%
CCOC(=O)Cn1nc(C)n(-c2cccc(Cl)c2)c1=O,4%,-2%,0%,5%,1%,-1%
O=C(Nc1ccc(F)cc1Cl)c1ccc2c(=O)n3c(nc2c1)CCC3,?,3.5µM*,-37%,/,3.2µM*,17%
O=C(Nc1cccc(-c2cnc3ccccc3n2)c1)C1CC(=O)N(c2ccccc2)C1 (configuration not stated),?,-1%,?,/,15%,-10%
Cc1cc(C)cc(OCC(=O)OCC(=O)Nc2cc(C)nn2-c2ccccc2)c1,-3%,1%,1%,/,-5%,-2%
O=C(O)c1cnn(-c2nc(-c3ccc(Cl)c(Cl)c3)cs2)c1C(F)(F)F,?,15%,?,/,21%,?
O=C(Nc1ccc(O)c(C(=O)O)c1)Oc1ccccc1,26%,12%,13µM*,/,1%,3%
COc1ccc(N=Nc2[nH]c3ccc(C)cc3c2O)cc1,?,24%,-11%,0%[1.84 µM],7%,13%
CC(C)(C)c1ccc(S(=O)(=O)N2CCC(c3nc4ccc(Cl)cc4[nH]3)CC2)cc1,21µM*,-8%,0%,-41%,-1%,-7%
COc1ccccc1N(C)S(=O)(=O)c1ccc(Cl)c(C(=O)NNC(=O)c2ccccc2O)c1,26%,-2%,17µM*,/,11%,-7%
O=C(CN1CCCCC1)Nc1ccccc1-c1ccccc1,10%,0%,-2%,-23%,0%,-2%
COc1ccc(CCc2nnc(CCC(=O)NCCc3ncccc3C)o2)cc1,23%,-2%,-16%,11%,0%,5%
CCc1cc(=O)oc2cc(OCC(=O)NCC3CCC(C(=O)O)CC3)ccc12 (configuration not stated),-24%,-2%,7%,/,0%,-1%
Cc1ccc2c(Cl)c(C(=O)Nc3ccc4c(c3)OCO4)sc2c1,?,2µM*,-28%,?,?,18%
O=c1oc(-c2ccc(Br)cc2)nc2ccccc12,?,3.2µM*,?,/,2.2µM*,?
CC(C)NC(=O)CCc1nnc(Cc2cccc(C(F)(F)F)c2)o1,?,?,15µM*,/,?,?
Cc1nn(C(=O)c2cccc([N+](=O)[O-])c2)c(C)c1Cl,-11%,0%,-2%,/,-7%,-5%

# High-throughput results: PubChem, National Center for Advancing Translational Sciences (NCATS)
